Measured values reported in PubChem BioAssay AID1159580 (chemical genetic matrix, 2015).
The campaign covered roughly 5,500 compounds. About 2,000 (36%) were called active. Roughly 18% stayed inconclusive and do not appear here. Rule as the data show it: active = normalized growth mostly below about 0.91 (no sharp cut-off); inconclusive = no clear call, values can overlap the other calls; inactive = mostly above about 0.92. Some of the results follow.

Assay: chemical genetic growth profiling, strain panel (AID 1159580);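 also: tested at 20 µM; growth read once vehicle control cultures reached saturation at 30 °C; 1 = growth at the plate median or of vehicle wells; lower values mean less growth of the strain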
Settings: growth OD

Measured: normalized growth

COC(=O)C[C@H]1C(C)(C)[C@@H](OC(C)=O)[C@@H]2CC3=C4CC(=O)O[C@@H](c5ccoc5)[C@]4(C)CCC3[C@@]1(C)C2=O (some centres not stated)
inactive: S. cerevisiae deletion strains, locus YJR066W, strain TOR1, hits give low values 0.954 | S. cerevisiae deletion strains, locus YJR075W, strain HOC1, hits give low values 0.997 | S. cerevisiae deletion strains, locus YKL009W, strain mrt4, hits give low values 0.986 | S. cerevisiae deletion strains, locus YKL068W, hits give low values 1 | S. cerevisiae deletion strains, locus YKL085W, strain MDH1 (second series), hits give low values 0.993 | S. cerevisiae deletion strains, locus YKL085W, strain MDH1, hits give low values 0.993 | S. cerevisiae deletion strains, locus YKL160W, strain elf1, hits give low values 1.02 | S. cerevisiae deletion strains, locus YKR001C, strain vps1, hits give low values 1.01 | S. cerevisiae deletion strains, locus YKR026C, strain gcn3, hits give low values 0.992 | S. cerevisiae deletion strains, locus YKR091W, strain srl3, hits give low values 0.996 | S. cerevisiae deletion strains, locus YLL001W, strain dnm1, hits give low values 0.949 | S. cerevisiae deletion strains, locus YLL026W, hits give low values 0.998 | S. cerevisiae deletion strains, locus YLL041C, strain sdh2, hits give low values 0.997 | S. cerevisiae deletion strains, locus YLR027C, strain aat2, hits give low values 0.998 | S. cerevisiae deletion strains, locus YLR039C, strain RIC1, hits give low values 0.993 | S. cerevisiae deletion strains, locus YLR058C, strain SHM2, hits give low values 1 | S. cerevisiae deletion strains, locus YLR102C, strain apc9, hits give low values 1.01 | S. cerevisiae deletion strains, locus YLR113W, strain HOG1, hits give low values 1.03 | S. cerevisiae deletion strains, locus YLR221C, strain rsa3, hits give low values 0.961 | S. cerevisiae deletion strains, locus YLR258W, strain gsy2, hits give low values 1.01 | S. cerevisiae deletion strains, locus YLR262C, strain YPT6 (second series), hits give low values 1.02 | S. cerevisiae deletion strains, locus YLR268W, strain sec22, hits give low values 0.993 | S. cerevisiae deletion strains, locus YLR320W, strain mms22, hits give low values 0.978 | S. cerevisiae deletion strains, locus YLR330W, strain CHS5, hits give low values 1 | S. cerevisiae deletion strains, locus YLR342W, strain FKS1 (second series), hits give low values 1.02 | S. cerevisiae deletion strains, locus YLR342W, strain FKS1, hits give low values 1.02 | S. cerevisiae deletion strains, locus YLR357W, strain rsc2, hits give low values 1.01 | S. cerevisiae deletion strains, locus YLR370C, strain arc18, hits give low values 0.986 | S. cerevisiae deletion strains, locus YLR371W, strain rom2, hits give low values 0.983 | S. cerevisiae deletion strains, locus YLR384C, strain iki3, hits give low values 0.985 | S. cerevisiae deletion strains, locus YLR418C, strain cdc73, hits give low values 1.04 | S. cerevisiae deletion strains, locus YML016C, strain PPZ1, hits give low values 0.992 | S. cerevisiae deletion strains, locus YML032C, strain rad52, hits give low values 0.974 | S. cerevisiae deletion strains, locus YML120C, strain ndi1, hits give low values 1.01 | S. cerevisiae deletion strains, locus YML124C, strain tub3, hits give low values 1.01 | S. cerevisiae deletion strains, locus YMR058W, strain fet3, hits give low values 0.993 | S. cerevisiae deletion strains, locus YMR078C, strain ctf18, hits give low values 1.01 | S. cerevisiae deletion strains, locus YMR125W, strain sto1, hits give low values 1.01 | S. cerevisiae deletion strains, locus YMR129W, hits give low values 0.988 | S. cerevisiae deletion strains, locus YMR205C, strain PFK2, hits give low values 1.02 | S. cerevisiae deletion strains, locus YMR223W, strain ubp8, hits give low values 0.998 | S. cerevisiae deletion strains, locus YMR231W, strain pep5, hits give low values 0.998 | S. cerevisiae deletion strains, locus YMR263W, strain SAP30, hits give low values 1.01 | S. cerevisiae deletion strains, locus YMR307W, strain GAS1, hits give low values 0.927 | S. cerevisiae deletion strains, locus YNL067W, strain RPL9B, hits give low values 1.01 | S. cerevisiae deletion strains, locus YNL071W, strain lat1, hits give low values 1 | S. cerevisiae deletion strains, locus YNL128W, strain TEP1, hits give low values 0.99 | S. cerevisiae deletion strains, locus YNL153C, strain GIM3, hits give low values 1.02 | S. cerevisiae deletion strains, locus YNL183C, strain NPR1, hits give low values 0.958 | S. cerevisiae deletion strains, locus YNL209W, strain ssb2, hits give low values 1 | S. cerevisiae deletion strains, locus YNL233W, strain BNI4, hits give low values 1.01 | S. cerevisiae deletion strains, locus YNL248C, strain rpa49, hits give low values 0.961 | S. cerevisiae deletion strains, locus YNL250W, strain rad50, hits give low values 1 | S. cerevisiae deletion strains, locus YNL271C, strain bni1, hits give low values 0.982 | S. cerevisiae deletion strains, locus YNL298W, strain CLA4, hits give low values 1.01 | S. cerevisiae deletion strains, locus YNL307C, strain MCK1, hits give low values 1.01 | S. cerevisiae deletion strains, locus YNL322C, strain KRE1 (second series), hits give low values 1.01 | S. cerevisiae deletion strains, locus YNR049C, strain mso1, hits give low values 0.994 | S. cerevisiae deletion strains, locus YNR052C, strain pop2, hits give low values 1.01 | S. cerevisiae deletion strains, locus YOL012C, strain htz1 1.31 | S. cerevisiae deletion strains, locus YOL147C, strain pex11, hits give low values 0.999 | S. cerevisiae deletion strains, locus YOR001W, strain rrp6, hits give low values 0.939 | S. cerevisiae deletion strains, locus YOR061W, strain CKA2, hits give low values 0.995 | S. cerevisiae deletion strains, locus YOR069W, strain VPS5, hits give low values 1 | S. cerevisiae deletion strains, locus YOR070C, strain gyp1, hits give low values 0.991 | S. cerevisiae deletion strains, locus YOR080W, strain dia2, hits give low values 0.987 | S. cerevisiae deletion strains, locus YOR083W, strain WHI5, hits give low values 1.02 | S. cerevisiae deletion strains, locus YOR106W, strain vam3, hits give low values 1.02 | S. cerevisiae deletion strains, locus YOR136W, strain idh2, hits give low values 0.987 | S. cerevisiae deletion strains, locus YOR144C, strain elg1, hits give low values 0.998 | S. cerevisiae deletion strains, locus YOR184W, strain ser1, hits give low values 0.987 | S. cerevisiae deletion strains, locus YOR231W, strain MKK1, hits give low values 0.988 | S. cerevisiae deletion strains, locus YOR265W, strain rbl2, hits give low values 1 | S. cerevisiae deletion strains, locus YOR270C, strain vph1, hits give low values 0.888 | S. cerevisiae deletion strains, locus YOR290C, strain snf2, hits give low values 1.03 | S. cerevisiae deletion strains, locus YOR316C, strain cot1, hits give low values 1.01 | S. cerevisiae deletion strains, locus YPL051W, strain arl3, hits give low values 1 | S. cerevisiae deletion strains, locus YPL078C, strain atp4, hits give low values 1.01 | S. cerevisiae deletion strains, locus YPL106C, strain sse1, hits give low values 1.04 | S. cerevisiae deletion strains, locus YPL240C, strain hsp82, hits give low values 1 | S. cerevisiae deletion strains, locus YPL256C, strain CLN2, hits give low values 0.983 | S. cerevisiae deletion strains, locus YPR119W, strain clb2, hits give low values 0.996 | S. cerevisiae deletion strains, locus YPR141C, strain kar3, hits give low values 1 | S. cerevisiae deletion strains, locus YPR163C, strain tif3, hits give low values 1 | S. cerevisiae deletion strains, locus YPR167C, strain met16, hits give low values 0.995 | S. cerevisiae deletion strains, strain wtn01, hits give low values 0.978 | S. cerevisiae strains, strain wild type, hits give low values 0.997
